Pf growth 96h = P. falciparum growth inhibition at 96 hour, primary screen for plastid delayed-death inhibitors. P. falciparum luciferase reporter growth, 96 h. Potency, µM (titrated, usually from 28.7 µM), inactives show top-dose activity change, negative = inhibition, actives largely listed as inhibitors. 320,000 compounds, 6.9% hits; further: potency means the concentration at half of the fitted maximal effect; on the % scale 0 is the no-effect control and ±100 the full control effect
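Cell-based qHTS: luciferase-tagged P. falciparum in erythrocytes (2% hematocrit, 0.05% parasitemia final) incubated with compounds for 96 hours, 37 C, 5% CO2; luciferase detection reagent then added and luminescence measured.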
CHX counter = affects cycloheximide protein synthesis inhibition readout, counter-screen; cell reporter, cycloheximide protein synthesis inhibition counterscreen; max response, %; 300,000 compounds, 12% hits; AID 2314; in the data active means max response mostly above about 13%, no sharp cut-off; inactive means mostly below about 14%; further: read at 38.3 µM for the half of the compounds with a filed dose; 0% is about no effect
LmPK inh = inhibitors of Leishmania mexicana pyruvate kinase; Q27686; purified LmPK, Kinase-Glo ATP luminescence, 1 h; Potency, µM (series often up to 57.5 µM), without a hit: at the top dose activity change, negative = inhibition, hits mostly inhibitors; 290,000 compounds, 0.37% hits; AID 1721; further: potency means the concentration at half of the fitted maximal effect; on the % scale 0 is the no-effect control and ±100 the full control effect
Target sequence (Q27686 whole entry, looked up): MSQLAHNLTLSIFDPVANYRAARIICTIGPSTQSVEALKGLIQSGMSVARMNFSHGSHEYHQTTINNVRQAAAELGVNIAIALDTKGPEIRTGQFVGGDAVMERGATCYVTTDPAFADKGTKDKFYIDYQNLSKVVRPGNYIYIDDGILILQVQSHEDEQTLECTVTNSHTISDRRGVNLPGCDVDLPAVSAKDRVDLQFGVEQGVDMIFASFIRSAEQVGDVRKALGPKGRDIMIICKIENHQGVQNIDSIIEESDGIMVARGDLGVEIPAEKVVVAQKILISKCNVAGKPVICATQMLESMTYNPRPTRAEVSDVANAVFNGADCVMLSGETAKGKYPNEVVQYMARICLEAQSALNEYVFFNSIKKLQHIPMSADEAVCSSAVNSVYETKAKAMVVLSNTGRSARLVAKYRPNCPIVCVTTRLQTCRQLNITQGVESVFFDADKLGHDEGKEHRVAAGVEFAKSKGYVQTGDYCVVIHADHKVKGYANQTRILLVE
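Kinase-Glo luminescence read after 1 h RT reaction of 0.1 nM LmPK with 0.5 mM PEP and 0.1 mM ADP. Activity scaled between uninhibited and enzyme-free controls.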
Shiga inhibitor = Shiga toxin inhibition | Vero cells, Shiga toxin protein synthesis inhibition reporter | inhibition, % at 38.7 µM | 290,000 compounds, 9.2% hits | AID 2315; in the data active means inhibition mostly above about 28%, no sharp cut-off; inactive means mostly below about 43%; further: 0% is about no effect
Pf growth 48h = inhibits P. falciparum growth in the first generation, 48 h. Potency, µM (series often up to 28.7 µM), inactives show top-dose activity change, negative = inhibition, most hits filed as inhibitors. 310,000 compounds, 5.9% hits. P. falciparum luciferase growth in erythrocytes, 48 h; further: potency means the concentration at half of the fitted maximal effect; on the % scale 0 is the no-effect control and ±100 the full control effect
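Luciferase-expressing parasites in RBCs, 2% Hct / 0.1% parasitemia final; RPMI 1640 + 0.5% Albumax; 37 C, 5% CO2, one generation; luminescence read-out, lower signal = inhibition.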
Starred values were filed as active, the others as inactive; ? = inconclusive; / = no result given; + = active, no number; [ ] = dose if it differs, or a comment. Compounds with a hit are over-represented: about 22% of the library has one in this group of screens. Unless noted, the call rests on the fitted dose curve; in most records, active means well fitted inhibition curve with a large enough effect; inconclusive means small, poorly fitted or top-dose-only effect, or another doubt; inactive means no such curve, though single readings can be large or run the other way.

SMILES | Pf growth 96h | CHX counter | LmPK inh | Shiga inhibitor | Pf growth 48h
CCC(=O)NC(=S)Nc1ccc2oc(-c3ccc(OC)cc3)nc2c1 | -29.1%[5.75 µM] | 15.4 | -0.6% | 24.2 | 55.0%
COc1ccccc1/C=C/C=C1\Oc2c(ccc(O)c2CN2CCN(CCO)CC2)C1=O | ? | 32.2* | -3.7% | + | -74.4%
CC(C)n1c(N2CCCC2)nc2c1c(=O)[nH]c(=O)n2C | 7.6% | -5.5 | 1.0% | -4.6 | 8.4%
COc1cccc(NS(=O)(=O)NC(=O)c2c[nH]c3ccccc23)c1 | 71.6% | 45.3* | -3.8% | 53.0 | 11.7µM*
CCC(NC(=O)c1cc(COc2c(F)cccc2F)on1)c1ccncc1 (stereo not drawn) | -7.6% | 14.9 | -2.8% | -0.6 | 12.4%
CCOC(=O)N1CCN(C(=O)CNC(=O)c2nn(-c3ccc(OC)c(OC)c3)c(=O)c3ccccc23)CC1 | ? | -5.1 | 1.0% | -10.8 | ?
COc1ccc(/C=N/n2cnnc2SCCO)cc1OC | 8.9% | 10.7 | 4.9% | 20.8 | 26.1%
COc1ccc(-c2nn(-c3ccccc3)cc2C(=O)Nc2ccc(C(=O)O)cc2)cc1OC | ? | -3.8 | -0.8% | 2.5 | ?
O=C(NCc1ccccc1)c1onc(CS(=O)(=O)c2ccc(Cl)cc2)c1C(=O)NCc1ccccc1 | 44.8% | / | / | / | -24.6%
Fc1ccc(Cc2nnc(-c3cccs3)o2)cc1 | ? | 32.5* | 0.4% | 43.4* | 46.7%
Cc1cc(-c2ccc(C)c(S(=O)(=O)NCC3CCN(Cc4ccccc4F)CC3)c2)on1 | -13.6% | -3.2 | 0.4% | 2.7 | ?
CC1=NN(c2ccc(C)cc2C)C(=O)C1C(c1cccc(O)c1)C1C(=O)N(c2ccc(C)cc2C)N=C1C (stereo not drawn) | 19.0% | -1.4 | 4.2% | -11.0 | -4.2%
CN1CCN(C(=O)CN(C)S(=O)(=O)c2cc(Cl)ccc2Cl)CC1 | -2.8% | -4.9 | 0.2% | -4.8 | -10.3%
CCOC(=O)N1CCN(C(=O)CCCOc2ccccc2)CC1 | / | 28.8* | 0.0% | 112.9* | 161.7%
COc1ccc(N2C(=S)NC3N2C(=S)NC3(C)c2ccccc2)cc1 (stereo not drawn) | 110.2% | 36.8* | -7.1% | 55.6* | 224.2%
COc1ccc(-c2cc(=Nc3c(C)n(C)n(-c4ccccc4)c3=O)c3ccccc3o2)cc1 | 0.0% | 41.4* | -2.7% | 48.4* | 331.1%
CCSc1nnc2ccc(-c3ccco3)nn12 | -32.7% | -2.0 | 1.6%[11.5 µM] | -10.0 | 17.0%
COc1ccccc1NS(=O)(=O)c1cc(NC(=O)C2CC2)ccc1N1CCOCC1 | 11.7µM* | 1.9 | 3.1% | 18.3 | ?
O=C(c1cccc(S(=O)(=O)N2CCOCC2)c1)N1CCCc2ccccc21 | 1.5% | -2.6 | 4.2% | -3.8 | -29.1%
COc1ccc2c(c1)C1(Nc3ccccc3-c3nc4ccccc4n31)C(=O)N2C (stereo not drawn) | 14.8% | -1.2 | 3.4% | 15.2 | 6.57µM*
COc1ccccc1CN1CCN(Cc2nc(-c3cccs3)no2)CC1 | 5.86µM* | 50.2* | 7.2% | 85.4* | 16.7%
CC(C)c1nc(SCC(=O)N2CCc3ccccc32)n[nH]1 | 35.2% | 20.8* | 6.2% | 47.3 | 76.2%
CC(C)(C)c1ccc(O)c(N=Cc2c(O)ccc3ccccc23)c1 | ? | 3.5 | 1.3% | 9.4 | ?
CCCN1CCC(NC23CC4CC(CC(C4)C2)C3)CC1 | ? | -1.3 | -0.4% | -9.5 | -26.4%
CC1CCCN(CC(=O)Nc2ccc(S(=O)(=O)N3CCCC3)cc2)C1 (stereo not drawn) | -10.7% | -3.6 | -4.4% | 16.2 | -18.6%
SMILES | Pf growth 96h | CHX counter | LmPK inh | Shiga inhibitor | Pf growth 48h
CCN(CC)CCNC(=O)CCCCn1c(=S)[nH]c2c([nH]c3ccc(OC)cc32)c1=O | ? | -2.6 | 2.82µM* | 17.9 | 9.28µM*
O=C(Nc1cccc(F)c1)Nc1ccc(Cl)cn1 | -20.3% | 24.1* | 4.2% | 38.3* | 62.6%
O=C(C[n+]1cccc(NC(=O)c2ccccc2)c1)c1cccc([N+](=O)[O-])c1 | ? | 7.8 | 0.2% | 19.0 | ?
Nc1c2c(nc3ccccc13)CCCC2 | 8.49µM* | 7.2 | -0.7% | -5.1 | ?
O=C(NCCN1CCCCC1)c1ccc(Oc2cc(Cl)cc(Cl)c2)o1 | 4.65µM* | -2.2 | 4.9% | -4.8 | 7.38µM*
COc1cc(CNC23CC4CC(CC(C4)C2)C3)ccc1OCc1ccccc1 | -20.5%[5.75 µM] | -1.8 | 1.5% | 11.4 | ?
COc1ccccc1NS(=O)(=O)c1cc(NC(=O)CCNC(C)=O)ccc1N1CCCCC1 | 10.4µM* | / | / | / | ?
CC(c1ccco1)N(C(=O)c1cccc(S(=O)(=O)N(C)C)c1)c1ccccn1 (stereo not drawn) | -2.9% | -3.2 | 8.5% | 3.7 | 18.5%
CC(C)OC(=O)Cc1ccccc1 | 35.9% | / | / | / | 11.5%
COc1ccc(C(CNC(=O)CN2C(=O)NC3(CCCC3)C2=O)N(C)C)cc1 (stereo not drawn) | 17.1% | 24.6* | -4.9% | -20.9 | 10.5%
O=[N+]([O-])c1cc(CN2CCCC2)c2cccnc2c1O | ? | -4.0 | -0.5% | -3.8 | 9.28µM*
O=C(COC(=O)COc1ccccc1[N+](=O)[O-])Nc1cccc(Br)c1 | 44.3% | 15.1* | -0.9% | -6.0 | 19.7%
O=C(CSc1nnc(SCc2cccc3ccccc23)s1)c1ccc2c(c1)OCO2 | ? | 13.7* | 5.3% | -6.7 | 4.3%
O=S(=O)(Nc1cc(Sc2ncn[nH]2)c(O)c2ccccc12)c1ccccc1 | 0.9% | -7.2 | 14.1µM* | 13.2 | ?
Cc1ccc(NS(=O)(=O)c2cccc(C(=O)NCC(c3ccco3)N3CCCC3)c2)cc1 (stereo not drawn) | ? | / | / | / | 13.1µM*
Cc1ccc(CSCC(=O)NCCc2ccccc2)cc1 | -16.5% | 17.7* | 0.9% | 84.8 | 22.2%
Cc1cc(C(=O)N/N=C/c2cccc(Cl)c2Cl)no1 | / | 37.9* | -2.1% | 76.2* | 61.5%
CC(C)CC1Nc2ncnc(N3CCN(c4ccccc4)CC3)c2N(Cc2ccc(Br)cc2)C1=O (stereo not drawn) | 5.86µM* | / | / | / | 2.94µM*
Cc1ccc(C)c2[nH]c(=O)c(C(c3nnnn3C(C)(C)C)N3CC=C(c4ccc(F)cc4)CC3)cc12 (stereo not drawn) | ? | -2.8 | 1.6% | -15.0 | 2.08µM*
COc1cccc(CCN2CCC(CNS(=O)(=O)c3cc(-c4cc(C)no4)ccc3C)CC2)c1 | ? | -3.8 | -3.0% | 25.1 | ?
COc1ccc2[nH]c3c(=O)n4c(nc3c2c1)SCC4 | 10.4µM* | 9.1 | 2.1% | 17.0 | 30.4%
CCOc1ncccc1C(=O)NNC(=O)c1cccc(S(=O)(=O)Nc2ccc(OC)cc2)c1 | 1.2% | 6.5 | 4.9% | -10.6 | -0.8%
CC(NC(=O)COC(=O)c1ccc(N(C)C)cc1)c1ccccc1 (stereo not drawn) | 8.9% | -2.5 | 0.3% | 22.4 | 11.7µM*
Cc1cc(=O)n(C)c(=O)n1CCCCCCOc1cccc([N+](=O)[O-])c1 | 4.15µM* | 4.5 | 0.2% | -8.0 | -6.4%
COc1cc2c(c(OC)c1OC)-c1c(cc3c(c1OC)OCO3)CC(C)C(C)C2 (stereo not drawn) | / | 19.1 | / | 13.4 | /
NC(=O)c1cc([N+](=O)[O-])ccc1NCCN1C(=O)c2ccccc2C1=O | -28.6% | 23.4* | 0.1% | 65.3* | 1.9%
CC12CCC(C(=O)Nc3cc(Cl)ccc3Cl)(C/C1=N\O)C2(C)C (stereo not drawn) | -1.4% | 7.1 | 2.1% | -5.9 | 36.4%
COc1ccc(C2c3ccc(O)cc3Oc3ncn(CCCO)c(=N)c32)cc1 (stereo not drawn) | ? | -0.9 | 1.3% | -7.8 | ?
